“And” between values parts separate entries of the source, which are not always exact repeats. Equal entries are not always repeated. The source made the active and inactive calls. Rule for the calls: active = hit-call score of the fitted dose curve at least 0.9, where 1 is the maximum; inactive = score below 0.9.

The results in this text go back to PubChem BioAssay (EPA / NIEHS).

A short description of this experiment: BSK_BE3C_SRB: Viability Assessment in the BioMAP Diversity Plus: BE3C Assay (AID 2283028).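 For AC50: fitted both ways so AC50 may mark signal gain or loss versus DMSO.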 To be noted: primary human bronchial epithelial cells. The method, then: BSK_BE3C is a cell-based, multiplexed-readout assay that uses bronchial epithelial cell, a human lung primary cell, with measurements taken at 24 hours after chemical dosing in a 96-well plate.BSK_BE3C_SRB is an assay component measured in the BSK_BE3C assay. It measures 0.1% sulforhodamine related to cell death using Sulforhodamine staining technology.Data from the assay component BSK_BE3C_SRB was analyzed into 1 assay endpoint. This assay endpoint, BSK_BE3C_SRB, was analyzed with bidirectional fitting relative to DMSO as the negative control and baseline of activity. Using a type of viability reporter, gain or loss-of-signal activity can be used to understand changes in the signaling. Furthermore, this assay endpoint can be referred to as a primary readout, because this assay has produced multiple assay endpoints where this one serves a signaling function. To generalize the intended target to other relatable targets, this assay endpoint is annotated to the cell morphology intended target family, where the subfamily is cell conformation.
The levels of cell surface (or secreted, indicated by the prefix "s") biomarker endpoints were measured by ELISA. Overt cytotoxicity to cells in confluent adherent cultures (all systems other than the BT system) was assessed by measuring total protein levels using sulforhodamine B (SRB) staining in parallel cultures at the time of biomarker measurements, indicated as SRB endpoints. For proliferation assays for adherent cell types, individual cell types are cultured at sub-confluence and relative cell numbers quantified by SRB staining at time points optimized for each system (48 h: 3C and CASM3C systems; 72 h: BT and HDF3CGF systems; 96 h: SAg system). SRB was performed by staining cells with 0.1% SRB after fixation with 10% TCA and reading wells at 560 nm.Viability and proliferation of PBMC (T cells) was quantified by Alamar Blue reduction for the SAg and BT systems. For PBMC viability (referred to as PBMC Cytotoxicity within the assay endpoint names), cells were plated (75,000/well in a 96-well plate) and then chemical samples added for 1 h before addition of activators, SEB and TSST-1 (20 ng/mL final concentration each). Cells were incubated for 90 h. Then, Alamar Blue (20 uL/well) (Invitrogen, Cat DAL1100) was added for 6 h, and the plates were read with a fluorescence microplate reader at 546/580 nm (excitation/emission). For PBMC proliferation, cells were plated and activated as above but incubated for only 16 h prior to addition of Alamar Blue. Plates were read after 6 h.
Regarding `C=C(C)C(=O)OCC(F)(F)C(F)(F)C(F)(F)F`, the result was inactive.

Regarding `CO[Si](OC)(c1ccccc1)c1ccccc1`, the outcome was inactive.

Turning to `O=C(O)C(F)(F)C(F)(F)C(F)(F)C(F)(F)F`, the result was inactive.

On to `CCCCNc1ccccc1`, for which the result was inactive.

For the molecule `O=C(O)C(F)(OC(F)(F)C(F)(OC(F)(F)C(F)(OC(F)(F)C(F)(F)C(F)(F)F)C(F)(F)F)C(F)(F)F)C(F)(F)F` (stereo not given), the outcome was inactive.

For the molecule `FC(F)(F)C(F)(F)C(F)(F)C(F)(F)C(F)(F)C(F)(F)C(F)(F)C(F)(F)F`, the result was inactive.

As to `Cc1ccc(S(=O)(=O)OCC(F)(F)C(F)(F)C(F)(F)C(F)(F)C(F)(F)C(F)F)cc1`, the result was inactive.

`OCCCC(F)(F)C(F)(F)C(F)(F)C(F)(F)C(F)(F)C(F)(F)C(F)(F)F`: the AC50 (usually the midpoint of the concentration-response curve, whichever way the signal moves) was 49.1 µM (active) and 52.5 µM (active).

On to `Nc1ccc([N+](=O)[O-])cc1O`, for which the result was inactive.

For the molecule `OCC(F)(F)C(F)(F)C(F)(F)C(F)(F)C(F)(F)C(F)F`, the outcome was inactive.

As for `COC(=O)CCC(F)(F)C(F)(F)C(F)(F)C(F)(F)F`, the outcome was inactive.

In the case of `O=C(O)C(F)(F)C(F)(F)OC(F)(F)F`, the outcome was inactive.

For `C=CC(F)(F)C(F)(F)C(F)(F)C(F)(F)C(F)(F)C(F)(F)C(F)(F)C(F)(F)F`, the result was inactive.

Consider `CCN(CC)c1ccc2c(C)cc(=O)oc2c1`, for which the result was inactive.

For `O=C(O)C(F)(F)C(F)(F)C(F)(F)C(F)(F)C(F)(F)C(F)(F)C(F)(F)C(F)(F)C(F)(F)C(F)(F)C(F)(F)C(F)(F)F`, the result was inactive.

Take `FC1CC(F)(F)C(F)(F)C1(F)F` (stereo not given): the result was inactive.

In the case of `O=C(O)C(F)(F)C(F)(F)C(F)(F)F`, the outcome was inactive.

`OCC(F)(F)C(F)(F)C(F)(F)F`: the result was inactive.

Regarding `FC(F)(F)C(F)(F)C(F)(F)N(C(F)(F)C(F)(F)C(F)(F)F)C(F)(F)C(F)(F)C(F)(F)F`, the outcome was inactive.

Consider `C=CC(=O)OCC(F)(F)C(F)(F)C(F)(F)C(F)(F)C(F)(F)C(F)(F)C(F)(F)F`, for which the outcome was inactive.

Regarding `NC(=O)C(F)(F)C(F)(F)C(F)(F)C(F)(F)F`, the outcome was inactive.

Turning to `FC(F)(F)C(F)(F)C(F)(F)C(F)(F)C(F)(F)C(F)(F)CCS`, the outcome was inactive.

Regarding `OCCCC(F)(F)C(F)(F)C(F)(F)F`, the result was inactive.

On to `O[Si](c1ccccc1)(c1ccccc1)c1ccccc1`, for which the result was inactive.

In the case of `O=C(Cl)C(F)(F)C(F)(F)C(F)(F)C(F)(F)C(F)(F)C(F)(F)C(F)(F)C(F)(F)F`, the AC50 was 58.5 µM (active) and 46.6 µM (active) and 47.3 µM (active).

With `C=C(C)C(=O)OCCC(F)(F)C(F)(F)C(F)(F)C(F)(F)C(F)(C(F)(F)F)C(F)(F)F`, the outcome was inactive.

Consider `FC(F)(F)C(F)(F)C(F)(F)C(F)(F)C(F)(F)C(F)(F)C(F)(F)I`, for which the outcome was inactive.

As for `FC(F)(F)C(F)(F)C(F)(F)CI`, the outcome was inactive.

Consider `O=C(O)C(F)(F)C(F)(F)C(F)(F)C(F)(F)C(F)(F)C(F)(F)C(F)(F)C(F)(F)C(F)(F)C(F)(F)C(F)(F)C(F)(F)C(F)(F)F`, for which the outcome was inactive.

In the case of `CCO[Si](CCC(F)(F)C(F)(F)C(F)(F)C(F)(F)C(F)(F)C(F)(F)F)(OCC)OCC`, the outcome was inactive.

On to `CS(C)(=O)=O`, for which the result was inactive.

With `O=C(O)C(F)(F)C(F)(F)C(F)F`, the result was inactive.

For the molecule `C=CC/C=C/C/C=C/C/C=C/C`, the result was inactive.

As to `O=C(O)C=C(C(F)(F)F)C(F)(F)F`, the outcome was inactive.

Take `CCCCC(CC)COP(=O)(O)OCC(CC)CCCC` (stereo not given): the result was inactive.

In the case of `CC(=O)Nc1ccc(N=Nc2cc(C)ccc2O)cc1`, the result was inactive.

As for `O=C(O)C(F)(F)C(F)(F)F`, the result was inactive.

For `O=S(=O)(OCCOC(F)(F)F)C(F)(F)F`, the outcome was inactive.

As for `FC(F)(I)C(F)(F)C(F)(F)C(F)(F)I`, the AC50 was 50.1 µM (active) and 43.1 µM (active) and 44.2 µM (active).

Take `FC(F)(F)C(F)(F)C(F)(F)C(F)(F)C(F)(F)CCI`: the outcome was inactive.
